The full ranking holds about 33,000 sequences; the median of “e-score” is about -0.053, and the highest 2% start at about 0.38. Shown is part of a subset that was picked to be rich in the highest values.
The sequences below were run against T1, SIX1 homeodomain (reference allele) (human, UniProt Q15475 108-198) (assay: universal protein binding microarray; Universal all-10-mer PBM (8x60K, AMADID 030236), 300 nM GST-tagged protein, Alexa Fluor 488 anti-GST; buffer, salt, pH and temperature not stated (as in Berger); high values mean tight binding). Details: protein: ivt; tags: N-terminal GST; dsDNA, one strand shown.
T1 sequence: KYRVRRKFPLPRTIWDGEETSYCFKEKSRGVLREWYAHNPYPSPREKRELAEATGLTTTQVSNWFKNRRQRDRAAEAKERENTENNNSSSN
In short: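 GST-tagged homeodomains were made by in vitro transcription/translation and quantified by anti-GST western blot against a recombinant GST standard curve. They were applied in duplicate at 300 nM final concentration to universal 'all 10-mer' protein binding microarrays (8×60K format). Binding was quantified as 8-mer E-scores with the Universal PBM Analysis Suite.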
For TATGGTAA, the binding signal was 0.166 ± 0.0578 E-score.
ATCCGCTG gave a binding signal of 0.305 ± 0.0121 E-score.
Sequence AGTAATAT has a binding signal of 0.236 ± 0.0691 E-score.
TATCTAGA showed a binding signal of 0.189 ± 0.00564 E-score.
For ATCTATCC, the binding signal was 0.372 ± 0.0185 E-score.
CGAAGATA gave a binding signal of 0.325 ± 0.0496 E-score.
CATCGGGA showed a binding signal of 0.164 ± 0.0507 E-score.
For ATTATACG, the binding signal was 0.302 ± 0.0645 E-score.
With AGATACCC the binding signal was 0.4684 ± 0.00214 E-score.
For ATACCTAG, the binding signal was 0.392 ± 0.0316 E-score.
In the case of ATATGCGA, the binding signal is reported as 0.276 ± 0.0349 E-score.
With AAATATCA the binding signal was 0.224 ± 0.158 E-score.
CGAGGATA gave a binding signal of 0.384 ± 0.0112 E-score.
For GTCTACAC, the binding signal was 0.152 ± 0.0214 E-score.
For ATAGCATA, the binding signal was 0.218 ± 0.00716 E-score.
GAAGACAC was tested, and the binding signal was 0.21 ± 0.0292 E-score.
With ATCTAGCC the binding signal was 0.18 ± 0.0214 E-score.
Work on CTTAGATC yielded a binding signal of 0.158 ± 0.00598 E-score.
CCATATGC gave a binding signal of 0.159 ± 0.0297 E-score.
CCGTGATA gave a binding signal of 0.348 ± 0.0248 E-score.
AGCAGTAT showed a binding signal of 0.313 ± 0.00754 E-score.
CGAGTATC was tested, and the binding signal was 0.435 ± 0.0231 E-score.
For ATCAAGAT, the binding signal was 0.209 ± 0.0291 E-score.
CGCTGATA showed a binding signal of 0.325 ± 0.0672 E-score.
ATACTCTG was tested, and the binding signal was 0.354 ± 0.0279 E-score.
With ATACCGGG the binding signal was 0.399 ± 0.016 E-score.
Sequence CCCAAGCA has a binding signal of 0.263 ± 0.00886 E-score.
Work on AGGTGTAT yielded a binding signal of 0.377 ± 0.0149 E-score.
CGATATAC was tested, and the binding signal was 0.405 ± 0.0197 E-score.
Work on AGGTGATA yielded a binding signal of 0.418 ± 0.0434 E-score.
In the case of ATCGTCAC, the binding signal is reported as 0.279 ± 0.00711 E-score.
GATAAAAC gave a binding signal of 0.164 ± 0.00658 E-score.
TAATATAA showed a binding signal of 0.257 ± 0.0514 E-score.
Work on CATAATCC yielded a binding signal of 0.3 ± 0.0272 E-score.
ATACAGTC gave a binding signal of 0.163 ± 0.00378 E-score.
With ATGCACTA the binding signal was 0.159 ± 0.065 E-score.
Sequence AGATACTA has a binding signal of 0.316 ± 0.0687 E-score.
For CCTATCTA, the binding signal was 0.178 ± 0.0299 E-score.
With AAGTGATC the binding signal was 0.391 ± 0.00486 E-score.
GGTGTCAA gave a binding signal of 0.45408 ± 0.000177 E-score.
CAATATCC showed a binding signal of 0.37 ± 0.00402 E-score.
In the case of CTGTATAC, the binding signal is reported as 0.338 ± 0.0175 E-score.
CCGGCTCA was tested, and the binding signal was 0.256 ± 0.0189 E-score.
GCCCCTCC gave a binding signal of 0.158 ± 0.185 E-score.
In the case of TAGTGTCA, the binding signal is reported as 0.245 ± 0.0279 E-score.
GTATGACA showed a binding signal of 0.153 ± 0.0497 E-score.
Sequence CAGTATGA has a binding signal of 0.151 ± 0.0873 E-score.
Sequence AGATATAA has a binding signal of 0.261 ± 0.0786 E-score.
With ATCCCTTC the binding signal was 0.303 ± 0.0125 E-score.
CGATAGCG showed a binding signal of 0.228 ± 0.0412 E-score.
CTTATATC gave a binding signal of 0.292 ± 0.0136 E-score.
GATATCAC gave a binding signal of 0.476 ± 0.018 E-score.
For CCCCTATC, the binding signal was 0.405 ± 0.0204 E-score.
For TACCCCAA, the binding signal was 0.174 ± 0.0539 E-score.
Sequence ATCGGGTC has a binding signal of 0.285 ± 0.0351 E-score.
For ATAAGCAG, the binding signal was 0.173 ± 0.00802 E-score.
With GATCCATA the binding signal was 0.357 ± 0.0223 E-score.
With ATACCACA the binding signal was 0.3 ± 0.00694 E-score.
AGGATATC was tested, and the binding signal was 0.466 ± 0.0183 E-score.
For AATGATCT, the binding signal was 0.369 ± 0.0567 E-score.
With ATATGCCG the binding signal was 0.211 ± 0.0327 E-score.
In the case of ATAGGAGA, the binding signal is reported as 0.185 ± 0.0295 E-score.
CCATACCC was tested, and the binding signal was 0.274 ± 0.0803 E-score.
For ATACACCC, the binding signal was 0.391 ± 0.00614 E-score.
In the case of GATCGCCA, the binding signal is reported as 0.211 ± 0.0516 E-score.
ATACCTAC was tested, and the binding signal was 0.385 ± 0.0317 E-score.
With AGGATACA the binding signal was 0.337 ± 0.0073 E-score.
In the case of CACGTATC, the binding signal is reported as 0.433 ± 0.00889 E-score.
With AGGTGTCG the binding signal was 0.399 ± 0.0161 E-score.
Work on AGGGATAG yielded a binding signal of 0.27 ± 0.0085 E-score.
In the case of TGATATAA, the binding signal is reported as 0.297 ± 0.032 E-score.
CCGTATAC was tested, and the binding signal was 0.36 ± 0.00586 E-score.
ATCGGAAT showed a binding signal of 0.172 ± 0.0652 E-score.
GATTATCC was tested, and the binding signal was 0.329 ± 0.00414 E-score.
CCATATAG showed a binding signal of 0.211 ± 0.0217 E-score.
ATCCTCGG gave a binding signal of 0.23 ± 0.0328 E-score.
GAACAATA showed a binding signal of 0.2 ± 0.0128 E-score.
Sequence GACTATAC has a binding signal of 0.237 ± 0.00521 E-score.
In the case of TAACACCA, the binding signal is reported as 0.299 ± 0.0116 E-score.
TATCACCA was tested, and the binding signal was 0.42 ± 0.031 E-score.
With GATGATGA the binding signal was 0.189 ± 0.0213 E-score.
Sequence CTATACCA has a binding signal of 0.245 ± 0.018 E-score.
With CGCATACC the binding signal was 0.266 ± 0.0145 E-score.
GTATCGTA showed a binding signal of 0.4227 ± 0.00184 E-score.
CGATCCCC showed a binding signal of 0.437 ± 0.041 E-score.
AAGTGATA was tested, and the binding signal was 0.397 ± 0.0754 E-score.
In the case of CACTATCA, the binding signal is reported as 0.276 ± 0.0303 E-score.
ACCCGGGA was tested, and the binding signal was 0.311 ± 0.0112 E-score.
TACCCGGA showed a binding signal of 0.332 ± 0.00363 E-score.
In the case of ATACGCAG, the binding signal is reported as 0.314 ± 0.0177 E-score.
Work on CCAGTATC yielded a binding signal of 0.407 ± 0.0315 E-score.
In the case of AGGATAGC, the binding signal is reported as 0.229 ± 0.0872 E-score.
ACGTATCC showed a binding signal of 0.377 ± 0.0283 E-score.
With ATCGGTGA the binding signal was 0.232 ± 0.0224 E-score.
AGAGATAC gave a binding signal of 0.38 ± 0.00418 E-score.
ATCGGCAT showed a binding signal of 0.205 ± 0.0425 E-score.
ATATCGAG gave a binding signal of 0.335 ± 0.0302 E-score.
CCTATATC was tested, and the binding signal was 0.352 ± 0.0286 E-score.
Work on CAGGATCC yielded a binding signal of 0.354 ± 0.0257 E-score.
For ACTATCGA, the binding signal was 0.263 ± 0.00274 E-score.
TAGGGATA was tested, and the binding signal was 0.41 ± 0.00754 E-score.
For ATAAATAC, the binding signal was 0.163 ± 0.0133 E-score.
Sequence CGGTACTC has a binding signal of 0.176 ± 0.0493 E-score.
Work on ATACGGAG yielded a binding signal of 0.193 ± 0.0505 E-score.
With ATCCAGGG the binding signal was 0.236 ± 0.0104 E-score.
ATCGGATG showed a binding signal of 0.252 ± 0.00376 E-score.
ATCATCAC gave a binding signal of 0.228 ± 0.00571 E-score.
Sequence AATATCGC has a binding signal of 0.299 ± 0.0725 E-score.
For AGATCCCG, the binding signal was 0.302 ± 0.0627 E-score.
With CGGTGTCA the binding signal was 0.471 ± 0.00725 E-score.
ATACGGCC gave a binding signal of 0.344 ± 0.0108 E-score.
CATACTCA gave a binding signal of 0.152 ± 0.0301 E-score.

Source: publication PMC10668032, “Altered binding affinity of SIX1-Q177R correlates with enhanced WNT5A and WNT pathway effector expression in Wilms tumor”
